The results in this text go back to PubChem BioAssay (NCATS).

SMILES strings stand for the structures. Values without a mark were called inactive. Results filed as inconclusive are left out. The source made the active and inactive calls. Unless noted, the call rests on the fitted dose curve; in most records, active means well fitted curve in the direction sought with a large enough effect; inconclusive means small, poorly fitted or top-dose-only effect, or another doubt; inactive means no such curve, though single readings can be large; an effect the other way counts as inactive or inconclusive. A value given as a limit tells only on which side of the number the result lay.

Assay [1] can be described thus: AP1 Signaling Pathway (AID 357; active means well fitted curve in either direction with a large enough effect, not every such curve was filed as active; further: on the % scale 0 is the no-effect control and ±100 the full control effect). To be noted: ME-180 AP-1-bla reporter, EGF-induced, beta-lactamase ratio, 5 h; at 7.69 µM (top of the series) unless noted. The essentials:
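ME-180 cells with beta-lactamase reporter under AP-1 response element, stimulated with EC50 EGF; compounds tested in titration series, 5 h at 37 °C. CCF4 substrate added 2.5 h at room temperature; 460/530 nm emission ratio gave %activity and AC50.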

The target in assay [2] is Cytochrome P450 1A2 (Homo sapiens) (UniProt P05177). In words: p450-cyp1a2 (AID 410; calls by dose curve; further: potency means the concentration at half of the fitted maximal effect;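 on activity change, negative = inhibition: -100% = full effect of reference inhibitor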). The essentials:
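20nM CYP1A2 with 100uM Luciferin-ME (at Km) in 100mM KPO4; compound preincubated 10 min, NADPH regeneration added, 60 min at room temperature. Luciferin quantified by luminescence after detection reagent; normalized to 57 uM furafylline.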

Assay [3] can be described thus: NFAT Signaling Pathway (AID 444; active means well fitted curve in either direction with a large enough effect, not every such curve was filed as active;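 further: carbachol stimulus at about its EC50 of 1 µM final; on the % scale 0 is the no-effect control and ±100 the full control effect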). The conditions noted are these: Jurkat NFAT-bla M1, carbachol, beta-lactamase ratio, 5 h; at 7.69 µM (top of the series) unless noted. The essentials:
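Jurkat cells with NFAT-driven β-lactamase reporter and co-expressed M1 receptor, stimulated with carbachol (final 1 uM, ~EC50), compound titration, 5 h at 37 °C. CCF4 loaded 1 h at RT; 460/530 nm ratio gave %activity and AC50.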

Assay [4] is described as follows: Stat Signaling Pathway (AID 446; active means well fitted curve in either direction with a large enough effect, not every such curve was filed as active;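 further: ME-180 cervical cancer cells given 40 pM IL-6 alongside compound; SIE-controlled beta-lactamase reporter measured as 460/530 nm FRET emission ratio; on the % scale 0 is the no-effect control and ±100 the full control effect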). To be noted: ME-180 SIE beta-lactamase reporter, IL-6 stimulated, 5 h; at 7.69 µM (top of the series) unless noted. The essentials:
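Screening format detects activators and inhibitors alike: ME-180 SIE-bla cells stimulated at 40 pM IL-6 for 5 hrs with compound, then dual-emission beta-lactamase read at 405 nm excitation.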

Assay [5] has as its target Glucocorticoid receptor (Homo sapiens) (UniProt P04150). In words: GR-GFP Redistribution (AID 450;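 active means compounds whose dose series gives a full or clear partial fitted curve of increased nuclear translocation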; further: potency means the concentration at half of the fitted maximal effect). To be noted: U2OS GR-GFP nuclear translocation, laser cytometry, 2 h.
The target is the same in assay [6]. In words: GR-EFC Redistribution (AID 451; calls by dose curve; further: potency means the concentration at half of the fitted maximal effect). The conditions noted are these: CHO-K1 GR-EFC translocation, beta-gal luminescence, 2 h. The essentials: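 CHO-K1 cells expressing nuclear EA and GR-ED fragments of b-gal; compounds titrated up to 46 uM final, 2 h at 37 C. GR nuclear translocation read as complemented b-gal luminescence after 1 h RT detection.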
In assay [7] the target is Mitogen-activated protein kinase 10 (Mus musculus) (UniProt Q61831). In words: JNK3 AlphaScreen Assay (AID 530; active means well fitted curve in either direction with a large enough effect, not every such curve was filed as active;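 further: kinase came from lysate of stimulated human HepG2 cells; signal reports phosphorylation of biotinylated GST-cJun 1-79 at Ser73 with 10 µM ATP; on the % scale 0 is the no-effect control and ±100 the full control effect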). The essentials:
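Pre-activated (IL-1β/TNFα) JNK3 in HepG2 lysates phosphorylates biotin-GST-cJun(1-79), 10 uM ATP; anti-phospho-cJun(Ser73) AlphaScreen read at room temperature, pH 7.6 Tris buffer. Compounds pre-incubated 15 min as titrations.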

Assay [8] addresses Dual specificity protein kinase CLK4 (Homo sapiens) (UniProt Q9HAZ1). In words: qHTS Assay for Inhibitors of CDC-like Kinase 4 (Kinase-Glo Assay) (AID 1770). Further: nearly all actives have a fitted effect of over 65% in size. Further: potency means the concentration at half of the fitted maximal effect. The essentials:
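Readout: Kinase-Glo luminescence from ATP left after a 4.5 h room-temperature reaction of 25 nM Clk4 with 100 uM RS peptide and 1 uM ATP (final). Buffer: 25 mM Tris pH 7.5, 10 mM MgCl2.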
On the technique in general: In qHTS, concentration-response curves come from the screen itself.

Assay [9] has the same target. In words: qHTS Assay for Inhibitors of CDC-like Kinase 4 (ADP-Glo Assay) (AID 1771). Further: nearly all actives have a fitted effect of over 70% in size. Further: potency means the concentration at half of the fitted maximal effect. The essentials: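 25 nM Clk4 with 100 uM RS repeat peptide and 1 uM ATP (final) in buffer with 2 mM MgCl2, 0.5 mM EGTA, 2.5 mM DTT, 0.01% Triton X-100; 1 h at room temperature; ADP-Glo luminescence for ADP formed.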
Assay [10] shares this target. In words: qHTS Assay for Inhibitors of CDC-like Kinase 4 (ADP-FP Assay) (AID 1795).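 Further: recombinant human CLK4 phosphorylating RS repeat peptide at 1 µM ATP; on the % scale 0 is the no-effect control and ±100 the full control effect; nearly all actives have a fitted effect of over 60% in size.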 The essentials: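 FP readout: Orange Transcreener ADP2 tracer (4 nM) plus ADP antibody, read after 30 min at room temperature. Kinase step: 6.25 nM Clk4, 100 uM RS peptide, 1 uM ATP, pH 7.5, 1 h.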
Assay [11] concerns the target Ubiquitin carboxyl-terminal hydrolase 1 (Homo sapiens) (UniProt O94782). In words: Inhibitors of USP1/UAF1: Pilot qHTS (AID 504865). Further: nearly all actives have a fitted effect of over 35% in size. Further: potency means the concentration at half of the fitted maximal effect. The essentials: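 1nM USP1/UAF1 + cpd, 15 min RT; start w/ Ub-Rho 150nM final; kinetic FL 480/540 nm, 6 reads q60 s. Buffer 50mM HEPES pH 7.8, 0.5mM EDTA, 1mM TCEP, 0.01% Tween-20, 0.1 mg/ml BSA.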
Assay [12] can be described thus: Primary qHTS for small molecule stabilizers of the endoplasmic reticulum resident proteome: Secreted ER Calcium Modulated Protein (SERCaMP) assay (AID 1508630). Further: on the % scale 0 is the no-effect control and ±100 the full control effect. The essentials:
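GLuc-SERCaMP-expressing SH-SY5Y cells, pretreated 16 h with compound, are challenged with thapsigargin to empty ER calcium stores; after 4 h, coelenterazine is added directly to the medium and luminescence is imaged.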

Assay [13] deals with 3',5'-cyclic-AMP phosphodiesterase 4B (Homo sapiens) (UniProt Q07343). In words: qHTS Assay for Inhibitors of PDE-IV (AID 607; active means well fitted activation curve with a large enough effect in the main read-out, with a control signal flat, not every such curve was filed as active; further: % of control where 0% means no effect). The essentials: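 The readout is membrane depolarisation from a cAMP-sensing CNG channel, detected with a potential dye at ex 535/em 590. Cells were HEK293-derived (endogenous PDE-IV) at 1000 cells/well, titrated up to 22.9 uM final.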
3',5'-cyclic-AMP phosphodiesterase 4B (Homo sapiens), sequence (Q07343 whole entry, looked up): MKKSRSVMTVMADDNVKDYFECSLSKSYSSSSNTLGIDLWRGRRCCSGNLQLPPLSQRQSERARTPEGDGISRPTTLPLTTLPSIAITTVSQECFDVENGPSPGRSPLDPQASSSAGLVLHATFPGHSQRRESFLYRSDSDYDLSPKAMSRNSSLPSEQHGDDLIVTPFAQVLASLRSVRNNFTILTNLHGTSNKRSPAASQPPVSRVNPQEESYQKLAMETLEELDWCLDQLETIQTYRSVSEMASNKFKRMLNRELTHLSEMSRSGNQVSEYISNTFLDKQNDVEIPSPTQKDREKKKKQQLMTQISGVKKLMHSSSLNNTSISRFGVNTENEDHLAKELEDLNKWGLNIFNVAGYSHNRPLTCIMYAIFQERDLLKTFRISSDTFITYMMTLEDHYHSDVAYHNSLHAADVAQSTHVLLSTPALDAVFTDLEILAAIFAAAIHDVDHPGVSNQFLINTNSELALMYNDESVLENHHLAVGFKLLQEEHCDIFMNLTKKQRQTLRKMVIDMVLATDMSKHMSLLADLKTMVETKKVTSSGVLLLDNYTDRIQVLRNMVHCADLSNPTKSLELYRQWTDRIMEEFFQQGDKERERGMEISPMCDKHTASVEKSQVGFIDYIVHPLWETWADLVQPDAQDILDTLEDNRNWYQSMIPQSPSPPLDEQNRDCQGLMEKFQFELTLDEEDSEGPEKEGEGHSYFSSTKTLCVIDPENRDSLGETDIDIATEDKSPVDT
Assay [14] addresses Cytochrome P450 3A4 (Homo sapiens) (UniProt P08684). In words: qHTS Assay for Inhibitors and Substrates of Cytochrome P450 3A4 (AID 884). Further: potency means the concentration at half of the fitted maximal effect; nearly all actives have a fitted effect of over 50% in size. The essentials:
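20 nM human CYP3A4 with 25 uM Luciferin-PPXE (at KM) in 200 mM KPO4, preincubated 10 min with compound; NADPH regeneration started a 60 min RT reaction. Luciferin detected by luminescence, normalized to 57 uM ketoconazole as full inhibition.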

Assay [15] has the same target. In words: qHTS Assay for Activators of Cytochrome P450 3A4 (AID 885). Further: nearly all actives have a fitted effect of over 65% in size. The essentials:
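Steps: enzyme/substrate mix dispensed; compound added, 10 min RT; NADPH regeneration solution added, 60 min RT; luciferin detection buffer stops reaction; 20 min later luminescence measured.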

Assay [16] addresses Cytochrome P450 2C19 (Homo sapiens) (UniProt P33261). In words: qHTS Assay for Inhibitors and Substrates of Cytochrome P450 2C19 (AID 899). Further: potency means the concentration at half of the fitted maximal effect; nearly all actives have a fitted effect of over 60% in size. The essentials:
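Signal comes from luciferase acting on luciferin released by CYP2C19-mediated hydroxylation of Luciferin-H EGE, 10uM (KM). Assay mix: 5nM enzyme, 50mM KPO4; 60 min at 37C with NADPH regeneration. Data normalized against 57uM ketoconazole.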

Assay [17] deals with Lysosomal acid glucosylceramidase (Homo sapiens) (UniProt P04062). In words: Glucocerebrosidase-p2 (AID 348; in the data active means potency below about 10 µM; further: potency means the concentration at half of the fitted maximal effect). To be noted: purified GBA, blue fluorogenic substrate, 40 min. The essentials:
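Compounds titrated from 0.6 nM upwards against 0.2 nM enzyme in pH 5.9 citric acid/KH2PO4, taurocholate, tween-20; blue fluorogenic substrate 80 uM, 40 min room temperature, stopped and read Ex 365/Em 440 for AC50.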

Assay [18] in a line: qHTS Assay for Identification of Small Molecule Agonists for Hypoxia Response Element Signaling Pathway (AID 914; active means well fitted activation curve with a large enough effect in the signal ratio, with a control signal flat, not every such curve was filed as active; the % refers to the signal ratio; further: potency means the concentration at half of the fitted maximal effect). The conditions noted are these: ME-180 (cervical carcinoma) HRE-bla reporter, beta-lactamase ratio, CoCl2, 17 h; activation: stronger effect = higher value. The essentials:
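ME-180 cells carrying an HRE-driven beta-lactamase reporter were treated with compounds in a titration series plus an EC50 level of CoCl2 for 17 h at 37 degrees Celsius; CCF4 readout as the 460nm/530nm ratio gave AC50 values.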

Cytochrome P450 1A2 (Homo sapiens), sequence (P05177 whole entry, looked up): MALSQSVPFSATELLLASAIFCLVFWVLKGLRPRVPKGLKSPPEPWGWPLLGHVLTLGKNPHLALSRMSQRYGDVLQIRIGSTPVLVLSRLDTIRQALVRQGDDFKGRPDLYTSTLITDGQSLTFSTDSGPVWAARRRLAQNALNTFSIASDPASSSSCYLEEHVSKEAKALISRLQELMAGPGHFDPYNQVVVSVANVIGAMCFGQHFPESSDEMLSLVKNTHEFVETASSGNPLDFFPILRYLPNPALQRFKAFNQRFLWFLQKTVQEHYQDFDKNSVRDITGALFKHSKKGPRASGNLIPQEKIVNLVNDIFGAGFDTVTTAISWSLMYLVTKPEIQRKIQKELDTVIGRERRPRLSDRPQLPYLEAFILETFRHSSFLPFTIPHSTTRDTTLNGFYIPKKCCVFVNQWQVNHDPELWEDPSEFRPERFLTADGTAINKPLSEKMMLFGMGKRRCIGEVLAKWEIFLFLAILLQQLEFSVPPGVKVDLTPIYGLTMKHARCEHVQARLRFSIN
Cytochrome P450 3A4 (Homo sapiens), sequence (P08684 whole entry, looked up): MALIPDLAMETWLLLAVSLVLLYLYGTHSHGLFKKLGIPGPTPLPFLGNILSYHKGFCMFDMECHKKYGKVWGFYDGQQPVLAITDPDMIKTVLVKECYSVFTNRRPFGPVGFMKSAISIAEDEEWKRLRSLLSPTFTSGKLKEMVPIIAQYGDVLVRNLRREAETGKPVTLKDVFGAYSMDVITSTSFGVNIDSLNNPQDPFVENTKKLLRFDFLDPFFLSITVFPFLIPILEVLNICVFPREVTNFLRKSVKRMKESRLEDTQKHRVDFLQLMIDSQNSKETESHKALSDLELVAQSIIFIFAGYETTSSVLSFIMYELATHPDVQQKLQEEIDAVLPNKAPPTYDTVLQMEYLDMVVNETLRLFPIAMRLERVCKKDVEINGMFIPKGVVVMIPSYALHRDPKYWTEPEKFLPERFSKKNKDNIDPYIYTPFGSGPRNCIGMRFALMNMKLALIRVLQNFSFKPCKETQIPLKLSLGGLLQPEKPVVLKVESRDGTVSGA
Glucocorticoid receptor (Homo sapiens), sequence (P04150 whole entry, looked up, the tested form may be a part): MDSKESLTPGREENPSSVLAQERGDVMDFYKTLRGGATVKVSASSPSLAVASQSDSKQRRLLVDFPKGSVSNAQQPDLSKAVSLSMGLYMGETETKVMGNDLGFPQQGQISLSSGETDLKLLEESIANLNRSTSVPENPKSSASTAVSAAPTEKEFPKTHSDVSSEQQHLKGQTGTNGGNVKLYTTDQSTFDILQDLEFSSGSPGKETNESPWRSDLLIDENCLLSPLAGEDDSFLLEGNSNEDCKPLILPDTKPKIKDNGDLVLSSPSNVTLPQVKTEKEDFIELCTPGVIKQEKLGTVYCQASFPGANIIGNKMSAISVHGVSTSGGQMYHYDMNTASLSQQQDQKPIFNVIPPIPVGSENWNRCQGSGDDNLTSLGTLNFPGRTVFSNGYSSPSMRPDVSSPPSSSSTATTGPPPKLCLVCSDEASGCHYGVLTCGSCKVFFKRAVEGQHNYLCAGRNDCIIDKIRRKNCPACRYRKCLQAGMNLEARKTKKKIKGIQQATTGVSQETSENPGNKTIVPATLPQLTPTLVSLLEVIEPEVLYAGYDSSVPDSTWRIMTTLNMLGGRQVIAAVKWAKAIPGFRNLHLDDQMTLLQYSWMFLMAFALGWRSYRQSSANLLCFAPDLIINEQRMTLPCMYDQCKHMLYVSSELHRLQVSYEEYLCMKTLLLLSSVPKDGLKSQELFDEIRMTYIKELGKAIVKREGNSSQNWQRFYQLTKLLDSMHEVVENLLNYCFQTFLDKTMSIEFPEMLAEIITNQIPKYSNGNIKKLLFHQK
Ubiquitin carboxyl-terminal hydrolase 1 (Homo sapiens), sequence (O94782 whole entry, looked up): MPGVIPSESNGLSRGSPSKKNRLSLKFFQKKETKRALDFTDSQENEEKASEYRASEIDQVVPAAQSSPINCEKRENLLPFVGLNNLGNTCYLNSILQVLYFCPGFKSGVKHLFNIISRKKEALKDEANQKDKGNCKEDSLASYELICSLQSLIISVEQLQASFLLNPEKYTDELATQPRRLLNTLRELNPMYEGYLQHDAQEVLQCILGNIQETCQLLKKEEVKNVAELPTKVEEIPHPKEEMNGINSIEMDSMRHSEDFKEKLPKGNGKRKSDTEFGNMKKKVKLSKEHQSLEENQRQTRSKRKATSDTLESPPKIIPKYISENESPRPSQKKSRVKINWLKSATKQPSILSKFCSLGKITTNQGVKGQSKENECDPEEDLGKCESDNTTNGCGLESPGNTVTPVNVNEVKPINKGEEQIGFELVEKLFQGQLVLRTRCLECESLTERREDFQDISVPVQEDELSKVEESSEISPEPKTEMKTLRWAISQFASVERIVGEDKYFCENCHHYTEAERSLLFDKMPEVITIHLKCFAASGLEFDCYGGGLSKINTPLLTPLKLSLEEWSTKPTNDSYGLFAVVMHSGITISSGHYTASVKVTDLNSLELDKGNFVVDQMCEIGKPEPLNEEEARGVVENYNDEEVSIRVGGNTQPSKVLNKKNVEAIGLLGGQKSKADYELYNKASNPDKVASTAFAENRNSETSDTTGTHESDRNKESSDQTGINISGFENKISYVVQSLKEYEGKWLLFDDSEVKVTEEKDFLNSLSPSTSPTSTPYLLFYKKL
Dual specificity protein kinase CLK4 (Homo sapiens), sequence (Q9HAZ1 whole entry, looked up): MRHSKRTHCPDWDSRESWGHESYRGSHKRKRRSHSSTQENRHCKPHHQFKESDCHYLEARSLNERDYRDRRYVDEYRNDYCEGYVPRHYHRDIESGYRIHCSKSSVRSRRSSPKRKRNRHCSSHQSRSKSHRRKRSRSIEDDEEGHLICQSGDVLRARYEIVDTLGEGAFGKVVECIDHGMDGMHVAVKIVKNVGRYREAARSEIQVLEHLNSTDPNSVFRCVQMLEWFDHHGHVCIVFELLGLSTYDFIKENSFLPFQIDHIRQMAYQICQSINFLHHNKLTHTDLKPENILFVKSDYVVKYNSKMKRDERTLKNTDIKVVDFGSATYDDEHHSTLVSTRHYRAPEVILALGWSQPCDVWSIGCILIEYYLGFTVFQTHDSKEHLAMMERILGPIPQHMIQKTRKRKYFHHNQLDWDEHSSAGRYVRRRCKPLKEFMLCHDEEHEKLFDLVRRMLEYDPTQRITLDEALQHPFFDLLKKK
Cytochrome P450 2C19 (Homo sapiens), sequence (P33261 whole entry, looked up): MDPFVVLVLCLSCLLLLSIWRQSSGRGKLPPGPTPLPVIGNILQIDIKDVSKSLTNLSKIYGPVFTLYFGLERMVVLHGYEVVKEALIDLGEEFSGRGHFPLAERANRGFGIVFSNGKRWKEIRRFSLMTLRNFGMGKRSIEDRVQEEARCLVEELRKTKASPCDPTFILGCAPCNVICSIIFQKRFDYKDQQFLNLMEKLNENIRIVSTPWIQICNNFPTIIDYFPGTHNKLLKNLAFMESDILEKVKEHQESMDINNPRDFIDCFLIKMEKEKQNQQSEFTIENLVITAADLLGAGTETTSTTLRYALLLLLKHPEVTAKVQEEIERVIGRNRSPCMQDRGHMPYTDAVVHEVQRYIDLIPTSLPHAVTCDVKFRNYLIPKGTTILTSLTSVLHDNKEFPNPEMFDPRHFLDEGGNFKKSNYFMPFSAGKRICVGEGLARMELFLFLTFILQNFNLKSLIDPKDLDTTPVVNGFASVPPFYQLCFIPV
Lysosomal acid glucosylceramidase (Homo sapiens), sequence (P04062 whole entry, looked up): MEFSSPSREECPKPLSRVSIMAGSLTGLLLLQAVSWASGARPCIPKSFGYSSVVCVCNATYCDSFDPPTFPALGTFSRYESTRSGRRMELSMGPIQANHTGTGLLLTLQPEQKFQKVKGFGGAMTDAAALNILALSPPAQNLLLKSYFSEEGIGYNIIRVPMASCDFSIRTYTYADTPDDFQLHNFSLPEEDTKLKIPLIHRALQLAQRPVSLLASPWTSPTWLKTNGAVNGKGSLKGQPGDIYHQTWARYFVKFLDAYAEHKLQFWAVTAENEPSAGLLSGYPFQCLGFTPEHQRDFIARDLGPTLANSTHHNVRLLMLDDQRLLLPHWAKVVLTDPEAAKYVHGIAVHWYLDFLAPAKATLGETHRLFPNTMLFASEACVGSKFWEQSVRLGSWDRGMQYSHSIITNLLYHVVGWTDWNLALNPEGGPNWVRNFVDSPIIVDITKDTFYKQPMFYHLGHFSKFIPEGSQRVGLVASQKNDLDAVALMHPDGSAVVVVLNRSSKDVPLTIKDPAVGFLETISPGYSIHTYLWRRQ

For `Clc1ccccc1-c1nccc(NCc2ccccc2)n1`, the activity change, negative = inhibition in assay [1] is 12.5%; in assay [3], 10.7%. The Potency was 3.16 µM (active) in assay [2], greater than 46 µM in assay [5], greater than 46 µM in assay [6] and 28.2 µM (active) in assay [11]. For the same compound, in assay [4], the activity, negative = inhibition is -6.25%. The Potency result in assay [7], in assay [8], in [9] and in assay [10] was “inactive” throughout. Moreover, the result in [12] was inactive.

Consider `CN(Cc1ccco1)c1ncncc1-c1ccccc1C(F)(F)F`, for which the activity change, negative = inhibition in assay [1] is 13.8%. Besides, the Potency in assay [2] is 12.6 µM (active); in [5], greater than 46 µM; in [6], greater than 46 µM; in [14], 1.26 µM (active); in [16], 3.98 µM (active). For the same compound, the activity, negative = inhibition in [4] is -2.15%. For the same compound, the Potency result in [7], in assay [13], in [15], in assay [8], in [9] and in assay [10] was “inactive” throughout. In addition, the Potency result in [11] was “inactive”. For the same compound, the outcome in assay [12] was inactive.

For the compound `O=c1c(-c2ccc(Cl)cc2)nc2cnc(N3CCNCC3)nc2n1CCc1ccccc1`, the Potency is greater than 11.4 µM in assay [17], greater than 9.22 µM in assay [5] and greater than 46 µM in assay [6]. Besides, the Potency result in assay [13], in assay [15], in assay [8], in assay [9] and in assay [10] was “inactive” in each case. Besides, the result in [12] was inactive.

As to `COc1ccc2[nH]cc(CCNc3ccnc(-c4ccc(N(C)C)cc4)n3)c2c1`, in assay [1], the activity change, negative = inhibition is 11.2%. Further, the Potency was 0.631 µM (active) in assay [2]; greater than 46 µM in [5]; greater than 46 µM in assay [6]; 5.01 µM (active) in assay [14]; 6.31 µM (active) in assay [16]; 15.8 µM (active) in assay [8]. For the same compound, the Potency in assay [9] was 14.1 µM (active). The Potency result in assay [13], in assay [15], in assay [10] and in [11] was “inactive” each time. For the same compound, the result in [12] was inactive.

Take `CCNc1ncc2nc(-c3ccc(Cl)cc3)c(=O)n(C)c2n1`: the activity change, negative = inhibition in assay [1] is 23.6%; in [3], 20%. For the same compound, the Potency is 0.398 µM (active) in [2], greater than 9.22 µM in [5] and greater than 46 µM in assay [6]. For the same compound, the Potency result in assay [7], in assay [13], in assay [8], in assay [9], in assay [10] and in [11] was “inactive” each time. Besides, the outcome in assay [12] was inactive.

With `Cc1noc(C)c1-c1nccc(N2CCN(C)CC2)n1`, the activity change, negative = inhibition in [1] is 16%; in assay [3], -10.9%. The Potency in assay [2] was 2 µM (active); in assay [5] it was greater than 46 µM; in assay [6] it was greater than 46 µM. The activity, negative = inhibition in [4] is 11.7%. In addition, the Potency entry in assay [7], in assay [13], in assay [8], in assay [9], in assay [10] and in assay [11] was “inactive” each time. Also, the result in [12] was inactive.

Regarding `CN(C)c1ncc2nc(-c3cc(F)cc(F)c3)c(=O)n(CCc3ccccc3)c2n1`, the Potency entry in [2], in assay [13], in assay [8], in [9], in [10] and in assay [11] was “inactive” throughout. Also, the Potency is greater than 46 µM in assay [6] and 2.51 µM (active) in assay [18]. In addition, in [12], the outcome was inactive.
